High-throughput results as filed in PubChem BioAssay.
Most compounds without a hit are left out; they make up all but 9.2% or so of the library.
ELG1 repair inh = ELG1-dependent DNA repair inhibition | HEK293T ELG1-luciferase reporter, luminescence, 16 h; DNA damage induced by 5-fluorouridine | Potency, µM (highest dose often 46.1 µM), most hits filed as inhibitors | 330,000 tested, 2.3% active | AID 504467; further: nearly all actives have a fitted effect of over 55% in size
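Step one: seed 2,000 cells per well. Step two: pin-transfer compound or DMSO alongside 5-fluorouridine. Step three: incubate 16 hr, 37 °C, 5% CO2. Step four: add ONE-Glo, wait 30 min, read luminescence.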
Rab9 promoter act = Rab9 promoter activation | AID 485297 | 320,000 tested, 2.8% active | Potency, µM (titrated, usually from 9.22 µM), usual class: activators | Huh7 Rab9 promoter-luciferase reporter, luminescence, 24 h; further: nearly all actives have a fitted effect of over 60% in size
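Cell-based reporter: Huh7 stable for Rab9 promoter-driven luciferase, plated in reduced-serum medium with 10% FBS at 1500 cells/well, compound-treated 24 h at 37 °C, luminescence read after 10 min reagent.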
NPC1 prom act = activators of NPC1 promoter. Huh7 NPC1 promoter luciferase reporter, 24 h. Potency, µM (series often up to 9.22 µM), hits mostly activators. 320,000 tested, 2.4% active. AID 485313; further: nearly all actives have a fitted effect of over 60% in size
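Huh7 reporter cells (NPC1 promoter driving luciferase) are dosed with compound for 24 h at 37 °C, 5% CO2; luciferase detection reagent is then added and luminescence measured after 10 min at ambient temperature.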
FLuc modulator = inhibits or activates purified firefly luciferase, miR-21 counter-screen; purified FLuc, Km substrates, luminescence inhibition; Potency, µM (series often up to 57.5 µM), usual class: inhibitors; 360,000 tested, 6.9% active; AID 588342; further: nearly all actives have a fitted effect of over 55% in size
Target sequence (P08659 whole entry, looked up): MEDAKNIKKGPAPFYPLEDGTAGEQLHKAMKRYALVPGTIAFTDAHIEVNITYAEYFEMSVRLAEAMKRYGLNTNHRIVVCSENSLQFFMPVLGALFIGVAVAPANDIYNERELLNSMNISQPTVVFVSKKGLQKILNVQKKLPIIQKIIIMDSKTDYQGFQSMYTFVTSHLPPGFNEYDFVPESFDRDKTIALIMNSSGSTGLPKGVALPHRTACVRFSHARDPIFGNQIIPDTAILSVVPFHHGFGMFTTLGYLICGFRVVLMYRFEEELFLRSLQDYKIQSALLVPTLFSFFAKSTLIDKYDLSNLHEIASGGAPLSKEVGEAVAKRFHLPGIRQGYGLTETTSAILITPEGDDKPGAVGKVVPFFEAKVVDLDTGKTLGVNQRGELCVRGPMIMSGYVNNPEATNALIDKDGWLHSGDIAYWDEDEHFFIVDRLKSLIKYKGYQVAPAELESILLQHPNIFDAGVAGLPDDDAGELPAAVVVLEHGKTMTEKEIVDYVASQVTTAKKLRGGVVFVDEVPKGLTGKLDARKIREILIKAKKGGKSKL
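Biochemical qHTS of compounds, final roughly 60 µM downward over six points, against 10 nM purified firefly luciferase using Km concentrations of substrates (10 uM D-luciferin, 10 uM ATP) in Tris acetate pH 7.5 buffer; luminescence output.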
ELG1 genotox = inducers of genotoxicity in HEK293T ELG1-luciferase cells. HEK293T ELG1-luciferase reporter, luminescence, 16 h. Potency, µM (titrated, usually from 46 µM), hits mostly activators. 330,000 tested, 1.3% active. AID 504466; further: nearly all actives have a fitted effect of over 60% in size
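Step 1: seed 2,000 HEK293T ELG1-luciferase cells per well. Step 2: add compound or DMSO, incubate 16 hr at 37 °C. Step 3: ONE-Glo, 30 min at room temperature, read luminescence.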
SMN2 splice enh = enhancers of SMN2 splice variant expression. HEK293 SMN2-luciferase splicing reporter, luminescence, 30-36 h. Potency, µM (doses to about 46.1 µM), hits mostly activators. 210,000 tested, 2.8% active. AID 1458; further: nearly all actives have a fitted effect of over 55% in size
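qHTS luciferase splicing reporter: luminescence rises when SMN2 exon 7 is included in transfected HEK293 cells. Compound exposure lasted 30-36 h at 37C, with 4.5 mM final sodium butyrate as control, followed by a ONE-Glo read.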
A number is an active result; 0 = inactive; ? = inconclusive; - = no result shown; [ ] = remark or other dose. The call rests on the fitted dose curve; in most records, active means well fitted curve in the direction sought with a large enough effect; inconclusive means small, poorly fitted or top-dose-only effect, or another doubt; inactive means no such curve, though single readings can be large; an effect the other way counts as inactive or inconclusive.

SMILES | ELG1 repair inh | Rab9 promoter act | NPC1 prom act | FLuc modulator | ELG1 genotox | SMN2 splice enh
O=C(CSc1ccccn1)Nc1ccc2[nH]c(=O)[nH]c2c1 | ? | 0 | 0 | 0 | 0 | -
COc1ccc(C2SCC(=O)N2CCc2ccc(OC)c(OC)c2)cc1 (stereo not given) | 18µM | 0 | 0 | 0 | 0 | -
FC(F)(F)c1ccc(Cl)c(NC2=NCCCCC2)c1 | ? | 0 | 0 | 0 | 0 | -
CCn1ccc(C(=O)Nc2cccc(Cl)c2)n1 | ? | 1.41µM | 3.55µM | 10.7µM | ? | 12.6µM
COc1cc(-c2cc(-c3ccc(O)cc3)nc(N)c2C#N)ccc1O | ? | 0 | 0 | 0 | 0 | -
c1ccc(-c2nnc(-c3ccccn3)s2)nc1 | ? | 0.0891µM | 0.1µM | 1.35µM | ? | -
NNC(=O)c1ccc2ccccc2n1 | ? | 0 | 0 | 0 | 0 | 0
CCOC(=O)C(CCc1ccccc1)NC1CCc2ccccc2N(CC(=O)O)C1=O (stereo not given) | - | - | - | - | - | 0
COC(c1ccccc1)c1nnc(CCC(=O)N(C)C(C2CC2)C2CC2)o1 (stereo not given) | ? | 2.82µM | ? | 13.5µM | ? | -
CCCCCn1c(=O)[nH]c2cc(C(=O)Nc3cc(OC)cc(OC)c3)ccc2c1=O | - | - | - | 0 | - | 0
COC(=O)c1ccc(NC(=S)NC(=O)C2CCC2)cc1 | ? | 0 | 0 | ? | 0 | -
COc1ccc(-c2cn(-c3ccc(OC)cc3)c3[n+]2-c2ccccc2CC3)cc1 | 9.2µM | 0 | 0 | 0 | 0 | 0
CC(Sc1nc2ccccc2s1)C(=O)N(C)Cc1ccccc1 (stereo not given) | 0 | 0 | 0 | 0 | 0 | -
O=C(NCc1ccco1)C1CCN(C(=O)c2cc3sccc3n2Cc2ccc(Cl)cc2)CC1 | 18µM | 0 | 0 | 0 | 0 | 0
CSc1ccc(/C=C2\C(=N)N3N=C(CC(=O)N4CCOCC4)SC3=NC2=O)cc1 | 0 | 0 | 0 | ? | 0 | -
COc1ccc2c(=O)cc(-c3ccncc3)oc2c1OC | - | - | - | - | - | 0[9.22 µM]
Oc1ccc(/C=N/NC(=S)NC2CC3CCC2C3)cc1 (stereo not given) | ? | ? | 3.2µM | ? | ? | -
CC(C)C(=O)Nc1cccc(-c2nc3ncccc3o2)c1 | 0 | 0 | 0 | 0 | 0 | -
O=C1C(Cl)=C(NCCN2CCCCC2)C(=O)c2ccccc21 | 21µM | 0 | 0 | 0 | 0 | 0
CCCC(=O)N1CCN(c2nc(CC(C)C)c3c(c2C#N)CCC3)CC1 | ? | 0 | 0 | 0 | 0 | 0
CCOC(=O)C1CCN(C2=NC(=O)/C(=C/c3ccc(OC)c(OC)c3)S2)CC1 | 0 | 0 | 0 | ? | 0 | -
CCOc1ccc2nc(N3CCOCC3)nc(C)c2c1 | ? | ? | 4µM | 11µM | 9.2µM | 2.8µM
CCN(C[C@H]1N[C@@](Cc2ccccc2)(C(=O)OC)[C@H]2C(=O)N(C)C(=O)[C@@H]12)S(=O)(=O)c1ccc(C(C)(C)C)cc1 | ? | - | - | - | 0 | -
COc1ccc(-c2cc(C(F)(F)F)nc(SCC(=O)Nc3ccc(O)cc3)n2)cc1OC | - | - | - | 0 | - | 0
Cc1ccc(SCc2nc(-c3ccccc3)no2)cc1 | 0 | 0 | 0 | 0[2.3 µM] | 0 | 0
SMILES | ELG1 repair inh | Rab9 promoter act | NPC1 prom act | FLuc modulator | ELG1 genotox | SMN2 splice enh
COC(=O)c1ccc(=O)n(CC(=O)c2ccc(Cl)cc2)c1 | 0 | 0 | 0 | 0 | 0 | 0
O=C(CC(c1cccs1)S(=O)(=O)c1ccccc1)c1ccc(F)cc1 (stereo not given) | ? | 0 | 0 | 3.4µM | 0 | 0
CCC(=O)NC(=S)Nc1cccc(NC(=O)CC)c1 | 0 | 0 | 0 | 0 | 0 | 0
COc1ccccc1NC(=O)c1cc2n(n1)C(C(F)(F)F)CC(c1ccc3c(c1)OCO3)N2 (stereo not given) | 16µM | 0 | 0 | 0 | 0 | 0
CN1CCN(c2ccc(-c3cc(O)c4ncccc4c3)cc2)CC1 | - | ? | 0 | 6µM | - | -
CN(C)S(=O)(=O)c1ccc(Nc2ccc(O)c3c2C(=O)c2c([N+](=O)[O-])ccc(O)c2C3=O)cc1 | - | - | - | - | - | 0[9.22 µM]
CCN(CC)S(=O)(=O)c1ccc(N2CCOCC2)c(NC(=O)COc2ccc(OC)cc2)c1 | 18µM | 0 | 0 | ? | 0 | -
COc1ccc(NC(=O)c2ccccc2)c([N+](=O)[O-])c1 | ? | 2.8µM | ? | ? | ? | ?
CC(C)(C)S(=O)(=O)c1cnc(N2CCCCC2)nc1N | 0 | 0 | 0 | 0 | 0 | -
O=C(Nc1ccc(-c2nc3ccccc3[nH]2)cc1)C1CCCO1 (stereo not given) | ? | 0.32µM | 0.35µM | 1.2µM | 0.41µM | 2.2µM
CCOc1ncccc1C(=O)Nc1cc(S(=O)(=O)N2CCOCC2)ccc1OCC(F)(F)F | ? | - | - | - | 0 | -
CC(=O)c1ccc(NC(=O)/C=C/c2ccc(C)o2)cc1 | - | - | - | 7.57µM | - | 12.6µM
O=C(NCc1cccc(F)c1)c1ccc(NC(=O)c2nsc3ccccc23)cc1 | - | - | - | 4.8µM | - | -
CCNC(=O)NC(=O)C(C)Oc1ccc(Br)cc1Br (stereo not given) | 0 | 0 | 0 | 17µM | ? | ?
CC1CC1c1ccc(/C=C(\C#N)C(=O)Nc2ccccc2Cl)o1 (stereo not given) | ? | 0 | 0 | 19µM | 0 | ?
O=C(Nc1ccccc1)/C(=C/c1ccccc1)c1ccccc1 | 10.3µM | 0 | 0 | ? | 0 | 0
CCN1CCCC1CN(Cc1cc2ccc(C)cc2[nH]c1=O)C(=S)Nc1ccc(F)cc1 (stereo not given) | 0 | 0 | 0 | 0 | 0 | -
CCNc1nc(=S)nc(NCc2ccccc2)[nH]1 | 0 | 0 | 0 | 0 | 0 | 0
Cc1ccc(Cl)cc1-n1ncc2c(N3CCCCCC3)ncnc21 | - | - | - | 0 | - | -
Cc1ccc(NC(=O)CNc2cccc(Br)c2)cc1S(=O)(=O)N1CCOCC1 | 23µM | - | - | - | 0 | -
CC(C)[C@H](N=Cc1ccccc1O)C(=O)O | - | - | - | - | - | 0[9.22 µM]
Cc1ccc(S(=O)(=O)N(C)C)cc1NC(=O)COC(=O)/C=C/c1ccc2c(c1)OCO2 | 0 | 0 | 0 | 21µM | 0 | 0
Cc1ccnc(SCC(=O)c2cccs2)n1 | ? | 3.16µM | 3.55µM | ? | ? | ?
c1ccc(Oc2ccc(-c3ccn[nH]3)cc2)cc1 | ? | 3.2µM | ? | 11µM | ? | -
O=C(Nc1ccc(Cl)cn1)C1CCCN(c2ncnc3c2nc2n3CCCCC2)C1 (stereo not given) | ? | 0 | 0 | 0 | 0 | -
SMILES | ELG1 repair inh | Rab9 promoter act | NPC1 prom act | FLuc modulator | ELG1 genotox | SMN2 splice enh
O=C(NCc1ccccc1)c1ccc(C2SCC(=O)N2Cc2ccccc2)cc1 (stereo not given) | 16µM | 0 | 0 | 0 | 0 | 0
CCOC(=O)c1c(C)n(-c2ccc(C)cc2)c2c(C(C(C)=O)C(=O)O)c(Br)c(O)c(O)c12 (stereo not given) | 0 | 0 | 0 | 0 | 0 | ?
CN(C)c1ccc(-c2cc(NCc3ccccc3)ncn2)cc1 | - | - | - | - | - | 0.79µM
O=C(O)c1ccc2c(c1)OCCOCCOCCOCCOCCO2 | 0 | 0 | 0 | 0 | 0 | -
O=C(NC(=S)NNC(=O)c1cccs1)c1ccccc1 | 0 | 0 | 0 | 0 | ? | -
C/C(=N\Nc1nc(N2CCOCC2)nc(N2CCOCC2)n1)c1cccs1 | 0 | 0 | 0 | 0 | 0 | 0
